From the supplement of paper PMC8975748 come the findings set out here.

Test [1] concerns Saccharomyces cerevisiae BY4741 SeMeCo community. Put plainly: mean cell size (pixel area) (pixels); higher = larger cells. The following applies: 10 µM; 24 h; SM minimal medium. A digest of the protocol:
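In this assay, mean cell pixel area per well was obtained from automated confocal images of paraformaldehyde-fixed yeast analysed in Harmony. The cells were a Saccharomyces cerevisiae BY4741 community with four plasmids, each complementing one auxotrophy and carrying a fluorescent marker, grown for 24 h in SM medium with drug at a final 10 µM in 384-well plates. Values are averaged across 3 replicates. Same SeMeCo high-content imaging drug screen: Selleck FDA-approved drugs at 10 µM, 24 h in SM medium, 384-well plates, 3 replicates.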

Test [2] shares this test system. Put plainly: z-score of prototroph abundance vs DMSO median; higher = larger share of this subpopulation than in DMSO controls. The following applies: 10 µM; 24 h; SM minimal medium; subpopulation (auxotrophy): Prototroph. The method in brief: (§1)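 Four plasmids, each restoring a single auxotrophy and encoding a distinct fluorescent protein, were carried by a Saccharomyces cerevisiae BY4741 community. After overnight growth to OD600 1.0 and dilution to 0.3, 70 µl per well was grown for 24 h in minimal SM medium on 384-well plates acoustically predosed with library drugs at 10 µM final. Following paraformaldehyde fixation, automated confocal microscopy was used, with single-auxotroph fluorescent strains defining thresholds and autofluorescence correction. Subpopulation abundance was then scored as a z-score against the vehicle-well median.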

For test [3] the test system is unchanged. The experiment in a line: z-score of subpopulation abundance vs DMSO median, subpopulation auxotrophic for M; higher = larger share of this subpopulation than in DMSO controls. The following applies: 10 µM; 24 h; SM minimal medium; subpopulation (auxotrophy): M. The method in brief:
as §1

Test [4] has the same test system. Put plainly: z-score of subpopulation abundance vs DMSO median, subpopulation auxotrophic for L; higher = larger share of this subpopulation than in DMSO controls. The following applies: 10 µM; 24 h; SM minimal medium; subpopulation (auxotrophy): L. A digest of the protocol: as §1
Test [5] shares this test system. Put plainly: z-score of subpopulation abundance vs DMSO median, subpopulation auxotrophic for U; higher = larger share of this subpopulation than in DMSO controls. The following applies: 10 µM; 24 h; SM minimal medium; subpopulation (auxotrophy): U. A digest of the protocol:
as §1

For test [6] the test system is unchanged. Put plainly: z-score of subpopulation abundance vs DMSO median, subpopulation auxotrophic for H; higher = larger share of this subpopulation than in DMSO controls. The following applies: 10 µM; 24 h; SM minimal medium; subpopulation (auxotrophy): H. The method in brief: as §1
For test [7] the test system is unchanged. The experiment in a line: z-score of subpopulation abundance vs DMSO median, subpopulation auxotrophic for LU; higher = larger share of this subpopulation than in DMSO controls. The following applies: 10 µM; 24 h; SM minimal medium; subpopulation (auxotrophy): LU. A digest of the protocol: as §1
For test [8] the test system is unchanged. Put plainly: z-score of subpopulation abundance vs DMSO median, subpopulation auxotrophic for HM; higher = larger share of this subpopulation than in DMSO controls. The following applies: 10 µM; 24 h; SM minimal medium; subpopulation (auxotrophy): HM. A digest of the protocol:
as §1

The test system is the same in test [9]. Put plainly: z-score of subpopulation abundance vs DMSO median, subpopulation auxotrophic for UM; higher = larger share of this subpopulation than in DMSO controls. The following applies: 10 µM; 24 h; SM minimal medium; subpopulation (auxotrophy): UM. The method in brief:
as §1

Test [10] shares this test system. The experiment in a line: z-score of subpopulation abundance vs DMSO median, subpopulation auxotrophic for HL; higher = larger share of this subpopulation than in DMSO controls. The following applies: 10 µM; 24 h; SM minimal medium; subpopulation (auxotrophy): HL. A digest of the protocol:
as §1

Test [11] has the same test system. The experiment in a line: z-score of subpopulation abundance vs DMSO median, subpopulation auxotrophic for LUM; higher = larger share of this subpopulation than in DMSO controls. The following applies: 10 µM; 24 h; SM minimal medium; subpopulation (auxotrophy): LUM. The method in brief:
as §1

Test [12] shares this test system. The experiment in a line: z-score of subpopulation abundance vs DMSO median, subpopulation auxotrophic for HLUM; higher = larger share of this subpopulation than in DMSO controls. The following applies: 10 µM; 24 h; SM minimal medium; subpopulation (auxotrophy): HLUM. The method in brief: as §1
For test [13] the test system is unchanged. Put plainly: z-score of subpopulation abundance vs DMSO median, subpopulation auxotrophic for HU; higher = larger share of this subpopulation than in DMSO controls. The following applies: 10 µM; 24 h; SM minimal medium; subpopulation (auxotrophy): HU. A digest of the protocol:
as §1

Test [14] shares this test system. The experiment in a line: z-score of subpopulation abundance vs DMSO median, subpopulation auxotrophic for HLM; higher = larger share of this subpopulation than in DMSO controls. The following applies: 10 µM; 24 h; SM minimal medium; subpopulation (auxotrophy): HLM. The method in brief: as §1
Test [15] shares this test system. The experiment in a line: z-score of subpopulation abundance vs DMSO median, subpopulation auxotrophic for HUM; higher = larger share of this subpopulation than in DMSO controls. The following applies: 10 µM; 24 h; SM minimal medium; subpopulation (auxotrophy): HUM. The method in brief: as §1
For test [16] the test system is unchanged. The experiment in a line: z-score of subpopulation abundance vs DMSO median, subpopulation auxotrophic for LM; higher = larger share of this subpopulation than in DMSO controls. The following applies: 10 µM; 24 h; SM minimal medium; subpopulation (auxotrophy): LM. A digest of the protocol: as §1

Structures are written as SMILES. Where a name gives a salt, the structure may show the parent alone. ± gives the standard deviation of the averaged measurements.

Turning to `CC[C@@]1(O)C(=O)OCc2c1cc1n(c2=O)Cc2cc3cc(O)ccc3nc2-1` [(S)-10-Hydroxycamptothecin], the mean cell size in [1] came to 12.41 ± 0.077. The “z-score of prototroph abundance” value in test [2] amounted to 0.14. The “z-score of subpopulation abundance” value in test [3] is 0.87; in test [4] it was 1.09; in test [5], -1.66; in test [6], 0.82; in [7], -0.98; in test [8], 0.81. The “z-score of subpopulation abundance” value in test [9] is -0.98; in test [10], 0.62; in test [11], 0.42; in [12], -0.28.

Consider `CC1=C(C(=O)O)N2C(=O)[C@@H](NC(=O)[C@H](N)c3ccc(O)cc3)[C@H]2SC1` [Cefadroxil hydrate], for which, in test [1], the mean cell size was determined as 12.1 ± 0.2. The “z-score of prototroph abundance” value in test [2] worked out at 0.8. In addition, the “z-score of subpopulation abundance” value in test [3] was -0.99; in test [5], -0.62; in test [6], 0.01; in [8] it was -0.79; in test [13], -0.04; in test [10], -0.19. The “z-score of subpopulation abundance” value is -0.45 in [14], -0.39 in test [15], -0.5 in test [11] and -0.33 in [12].

Consider `CC1CCc2c(N3CCC(O)CC3)c(F)cc3c(=O)c(C(=O)O)cn1c23` (stereo unspecified) [Nadifloxacin], for which the mean cell size in test [1] was 12.6 ± 0.13. Further, the “z-score of prototroph abundance” value in [2] was -0.14. Besides, the “z-score of subpopulation abundance” value was 0.33 in test [3]; 0.77 in test [4]; 0.05 in test [5]; -0.1 in test [6]; 0.62 in test [7]; 0.06 in test [16]. Moreover, the “z-score of subpopulation abundance” value in [13] was 0.43; in [9], -0.28; in test [15] it was -0.22; in test [11], 0.27.

Take `COc1cc2c(cc1OC)C(=O)C(CC1CCN(Cc3ccccc3)CC1)C2` (stereo unspecified) [Donepezil HCl]: the mean cell size in test [1] worked out at 12 ± 0.22. The “z-score of subpopulation abundance” value is 0.12 in test [3]; -0.02 in [4]; -0.01 in [5]; 0.71 in test [6]; -0.26 in test [16]; -0.33 in [8]. The “z-score of subpopulation abundance” value was 0.45 in test [13]; -0.23 in test [10]; 0.49 in test [14]; 0.3 in [15]; -0.52 in test [11]; -1.2 in test [12].

As to `Cc1c(Cl)cccc1Nc1ccccc1C(=O)O` [Tolfenamic Acid], the mean cell size in test [1] was 12.7 ± 0.24. For the same compound, the “z-score of subpopulation abundance” value in [3] was -0.25; in [4], -2.08; in test [5], 0.15; in test [7], -1.24; in test [8], -1.11; in [13] it was -0.34. For the same compound, the “z-score of subpopulation abundance” value is -0.9 in [9], -0.69 in [10], -0.87 in test [15] and -1.09 in test [12].

In the case of `C=CC[N+]1([C@H]2C[C@H]3[C@@H]4CC[C@H]5C[C@H](O)[C@@H](N6CCOCC6)C[C@]5(C)[C@H]4CC[C@]3(C)[C@H]2OC(C)=O)CCCC1` [Rocuronium Bromide], the “z-score of prototroph abundance” value in test [2] turned out to be 0.88. Besides, the “z-score of subpopulation abundance” value is -1.19 in test [3]; -0.5 in test [5]; -0.21 in [6]; -0.06 in test [7]; -0.17 in test [16]; -0.59 in test [8]. For the same compound, the “z-score of subpopulation abundance” value was -0.39 in [13]; -0.71 in [9]; -0.71 in test [10]; -0.65 in [14]; -1.09 in test [15]; -0.48 in [11]. In addition, in test [12], the “z-score of subpopulation abundance” value is -0.49.

With `CCn1cc(C(=O)O)c(=O)c2cc(F)c(N3CCNC(C)C3)c(F)c21` (stereo unspecified) [Lomefloxacin HCl], the mean cell size in [1] is 12.1 ± 0.14. The “z-score of prototroph abundance” value in test [2] was -1.02. The “z-score of subpopulation abundance” value in [3] is 1.99; in test [4], 1.02; in test [5], -0.45; in [6] it was 0.73; in [7] it was 0.53; in test [16] it was 1.35. Also, the “z-score of subpopulation abundance” value in test [8] was 1.66; in [13] it was 0.12; in test [9], 0.51; in test [10], 1.2; in test [15], 0.66; in test [11], 1.32. The “z-score of subpopulation abundance” value in [12] turned out to be 0.54.

On to `CC(=O)[C@@]1(O)CC[C@H]2[C@@H]3CCC4=CC(=O)CCC4=C3[C@@H](c3ccc(N(C)C)cc3)C[C@@]21C` [Ulipristal], for which the mean cell size in test [1] is 12.3 ± 0.16.

Compound `O=C1C(O)=C([C@H]2CC[C@H](c3ccc(Cl)cc3)CC2)C(=O)c2ccccc21` [Atovaquone] showed a mean cell size in test [1] of 12.39 ± 0.12.
